In the library only some 8.2% were active in any assay of this set; here they are far more common.
MCF10A rerep – inducers of DNA re-replication in MCF 10A breast cells; MCF 10A DNA re-replication, Hoechst nuclear intensity, 48 h; Potency, µM (doses to about 46.1 µM), most hits filed as activators; actives 2.9% (n = 350,000); AID 624296; also: nearly all actives have a fitted effect of over 50% in size
KB-V1 MDR tox – kills drug-selected multidrug resistant KB-V1 cells. actives 3.4% (n = 400,000). KB-V1 MDR cells viability, CellTiter-Glo, 72 h. Potency, µM (highest dose often 46.1 µM), most hits filed as cytotoxic; also: nearly all actives have a fitted effect of over 60% in size
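Compound-treated KB-V1 multidrug-resistant cells, 72 h, 37 degrees C; viability by CellTiter-Glo. Fitted qHTS curves give the values.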
SW480 rerep – DNA re-replication induction in SW480 cells; SW480 DNA re-replication, Hoechst DNA content imaging, 48 h; Potency, µM (doses to about 46.1 µM), most hits filed as activators; actives 1.8% (n = 340,000); AID 624297; also: nearly all actives have a fitted effect of over 55% in size
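Compounds, transferred as 23 nL by pin tool, were incubated with cells for 48 hr; DNA content per nucleus was then quantified by Hoechst staining and fluorescence plate imaging.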
KB-3-1 cytotox – kills parental KB-3-1 adenocarcinoma cells. actives 1.4% (n = 400,000). AID 1347075. Potency, µM (titrated, usually from 46.1 µM), actives largely listed as cytotoxic. KB-3-1 viability, CellTiter-Glo ATP luminescence, 72 h; also: nearly all actives have a fitted effect of over 60% in size
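Viability of parental KB-3-1 cells, measured by CellTiter-Glo luminescence, followed a 72 h incubation at 37 °C with pinned compounds in phenol-red-free DMEM containing 10% FBS.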
ELG1 repair inh – inhibitors of ELG1-dependent DNA repair in HEK293T cells. Potency, µM (top dose mostly 46.1 µM), usual class: inhibitors. actives 2.3% (n = 330,000). HEK293T ELG1-luciferase reporter, luminescence, 16 h; DNA damage induced by 5-fluorouridine; also: nearly all actives have a fitted effect of over 55% in size
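Reporter activity after DNA damage by 5-fluorouridine is monitored. Compound-treated cells incubate 16 hr at 37 °C, then ONE-Glo is added for 30 min before luminescence reading.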
Large screens that a line does not name were inactive. Calls follow the shape of the dose curve; as a rule, active = well fitted curve in the direction sought with a large enough effect; inconclusive = small, poorly fitted or top-dose-only effect, or another doubt; inactive = no such curve, though single readings can be large; an effect the other way counts as inactive or inconclusive.

CCOc1ccccc1C(C(=O)NC1CCCCC1)N(C(=O)c1csnn1)C1CC1 (centres undefined)	none
Cc1cccc2cc(C#N)c(NCCNC(=O)COc3ccccc3)nc12	MCF10A rerep inconclusive, KB-3-1 cytotox inconclusive
O=C(Nc1cc(S(=O)(=O)N2CCOCC2)ccc1N1CCOCC1)c1cccc(Cl)c1	none (no result: MCF10A rerep, SW480 rerep, ELG1 repair inh)
CCC(=O)OCC(=O)[C@@]1(OC(=O)CC)[C@H](C)C[C@@H]2[C@@H]3[C@H]([C@@H](O)C[C@@]21C)[C@]1(C)C=CC(=O)C=C1C[C@@H]3Cl	none (no result: KB-V1 MDR tox, KB-3-1 cytotox, ELG1 repair inh)
CC(C)CCNc1nc(-c2ccco2)c2c(c1C#N)CCCC2	MCF10A rerep 7.3µM, SW480 rerep inconclusive
COC(=O)c1cc2c(ccn2-c2ccc(F)cc2)n1CC(=O)N1CCN(C(=O)c2ccco2)CC1	KB-V1 MDR tox inconclusive, ELG1 repair inh 16.4µM
O=C(O)CC(c1ccccc1)N1C(=O)c2cccc([N+](=O)[O-])c2C1=O (centres undefined)	none
O=C(NC(=S)N(Cc1ccccc1)Cc1ccccc1)c1ccccc1F	SW480 rerep 1.64µM, ELG1 repair inh inconclusive
Cc1ccc2nc3c(cc2c1)c(NC(=O)C(C)(C)C)nn3CC(C)C	MCF10A rerep 2.91µM, SW480 rerep inconclusive, ELG1 repair inh inconclusive
O=S1(=O)C=C[C@@H](CO)N1Cc1ccc(Br)cc1	none (no result: MCF10A rerep, SW480 rerep, ELG1 repair inh)
CC1Cc2nc(SCC(=O)Nc3ccc4c(c3)OCO4)n(CCc3ccccc3)c(=O)c2S1 (centres undefined)	ELG1 repair inh 13µM
CCOC(=O)Nc1ccc2c(CN3CCN(S(=O)(=O)c4ccccc4F)CC3)cc(=O)oc2c1	KB-V1 MDR tox inconclusive, ELG1 repair inh 6.5µM
O=C(CN1CCC(c2nc3ccccc3s2)CC1)NCc1cccs1	ELG1 repair inh 9.2µM
Cc1ccsc1/C=N/Nc1ncnc2nc[nH]c12	ELG1 repair inh inconclusive
O=C(Nc1nc(-c2cccs2)cs1)c1ccc([N+](=O)[O-])o1	MCF10A rerep 2.91µM, KB-V1 MDR tox 20.6µM, SW480 rerep 7.31µM, KB-3-1 cytotox 6.51µM
CC(=O)NC1=C(Nc2ccc(N(C)C)cc2)C(=O)c2ccccc2C1=O	ELG1 repair inh inconclusive
Cc1cccc(-n2ncc3c(N)ncnc32)c1	KB-V1 MDR tox 8.2µM, KB-3-1 cytotox inconclusive
CCOC(=O)c1ccc(CN2CCCC(C)(C(=O)NCCOC)C2)cc1 (centres undefined)	none (no result: MCF10A rerep, SW480 rerep, ELG1 repair inh)
CSc1ccc(CNC(=O)C2(C)CCN2C(C)C)cc1 (centres undefined)	none (no result: MCF10A rerep, SW480 rerep, ELG1 repair inh)
CCCCc1c(-c2ccccc2Br)ncn1CCc1ccccc1OC	KB-V1 MDR tox 15µM, KB-3-1 cytotox inconclusive (no result: MCF10A rerep, SW480 rerep, ELG1 repair inh)
Cc1ccc(Sc2c(CO)c(-c3ccccc3)nn2C)cc1	MCF10A rerep 1.03µM, KB-V1 MDR tox inconclusive, SW480 rerep 0.82µM, KB-3-1 cytotox inconclusive, ELG1 repair inh inconclusive
Cn1c(O)c(/C=N/NC(=O)c2cc3ccccc3cc2O)c2ccccc21	MCF10A rerep 21µM, SW480 rerep inconclusive, KB-3-1 cytotox inconclusive, ELG1 repair inh inconclusive
C(=C\c1ccnc2ccccc12)/c1cccs1	KB-V1 MDR tox inconclusive (no result: MCF10A rerep, SW480 rerep, ELG1 repair inh)
NC1=NC(c2cccc(O)c2)n2c(nc3ccccc32)N1 (centres undefined)	SW480 rerep inconclusive
CCOC(=O)C1(Cc2cccc(F)c2)CCN(Cc2ccc(COC)o2)CC1	KB-3-1 cytotox inconclusive, ELG1 repair inh 23µM
Cc1c(S(=O)(=O)N2CCN(c3ccccc3)CC2)c(=O)n(C)c(=O)n1C	none
O=C(Nc1ccc2c(c1)OCCO2)c1ccccn1	KB-V1 MDR tox inconclusive, KB-3-1 cytotox 18.4µM, ELG1 repair inh inconclusive
COc1cc2c(=O)n(Cc3ccccc3)c(=O)n(CC(=O)NCC3CCCO3)c2cc1OC (centres undefined)	KB-V1 MDR tox 20.6µM
CCn1c(SCc2nc3ccccc3[nH]2)nnc1-c1cccs1	KB-V1 MDR tox 8.2µM
CCCS(=O)(=O)NC(=O)C1(C)CCN(C(=O)c2ccccc2OC(C)=O)C1 (centres undefined)	none (no result: MCF10A rerep, SW480 rerep, ELG1 repair inh)
COc1ccc2[nH]c3c(=O)n(/N=C/[C@H]4C(C)C=C(C)CC4C)c(=O)[nH]c3c2c1 (some centres undefined)	MCF10A rerep 12µM, SW480 rerep 18µM, KB-3-1 cytotox inconclusive, ELG1 repair inh inconclusive
c1ccc(-c2cc(-c3nc4ccccc4[nH]3)c3ccccc3n2)cc1	MCF10A rerep inconclusive, KB-V1 MDR tox 16µM, KB-3-1 cytotox 16µM, ELG1 repair inh 21µM
CCc1nn(CC(=O)NCCc2ccc(Cl)cc2)c(=O)c2cc3ccccc3n12	none (no result: MCF10A rerep, SW480 rerep, ELG1 repair inh)
O=C(Nc1ccc(SC(F)F)cc1)c1ccc(F)cc1	MCF10A rerep 0.82µM, SW480 rerep inconclusive, ELG1 repair inh inconclusive
Cc1ccc(NC(=O)c2cc(C)nc3ccccc23)cc1	none
Cc1ccc(-n2nnc3c(SCC(=O)NCc4ccco4)ncnc32)cc1	MCF10A rerep 23.1µM, KB-V1 MDR tox inconclusive, KB-3-1 cytotox inconclusive
O=C(N/N=C/c1sc(N2CCOCC2)nc1-c1ccccc1)c1ccccc1Cl	none
Cc1c(C(=O)C(=O)N2CCN(C)CC2)c2ccccc2n1C	none
N/C(=N\OC(=O)c1ccccc1Cl)c1ccncc1	KB-V1 MDR tox inconclusive, ELG1 repair inh 23µM
Cc1[nH]n(-c2ccccc2)c(=O)c1C(=O)c1ccccc1	MCF10A rerep inconclusive, KB-V1 MDR tox inconclusive, KB-3-1 cytotox inconclusive, ELG1 repair inh inconclusive
CCOCCOC(=O)C1=C(C)NC2=C(C(=O)CC(c3cccs3)C2)C1c1ccsc1 (centres undefined)	KB-V1 MDR tox 21µM, ELG1 repair inh inconclusive
CCOC(=O)c1c(S(=O)(=O)N2CCC(C(=O)Nc3ccc(OCC)cc3)CC2)c(C)n(C)c1C	none (no result: MCF10A rerep, SW480 rerep, ELG1 repair inh)
C=CCn1c(SCc2ccc(C(=O)Nc3ccccc3)cc2)nnc1-c1ccccc1	KB-V1 MDR tox 2.59µM
CCc1nn2c(=O)cc(COC(=O)c3ccc(SC)cc3OC)nc2s1	KB-V1 MDR tox 10.3µM
CCCOC(=O)c1cccc(Nc2nc(CCC)cc(=O)[nH]2)c1	KB-3-1 cytotox inconclusive (no result: MCF10A rerep, SW480 rerep, ELG1 repair inh)
COc1ccc(CNC(=O)COc2cc(=O)n(C)c3ccccc23)cc1	KB-V1 MDR tox inconclusive, ELG1 repair inh inconclusive
CCCCn1nc(C(=O)NC2CCCCCC2)c2ccccc2c1=O	ELG1 repair inh 18µM (no result: KB-V1 MDR tox, KB-3-1 cytotox)
COc1ccc(-c2nc(SC(C)C(=O)Nc3ccc(NC(C)=O)cc3)n[nH]2)cc1 (centres undefined)	ELG1 repair inh inconclusive
COc1ccc(-c2c(C#CC(C)(C)O)c3ccccc3n2C)cc1	MCF10A rerep inconclusive, SW480 rerep inconclusive
Cc1occc1-c1nnc(-c2cc([N+](=O)[O-])cc([N+](=O)[O-])c2)o1	SW480 rerep 13µM
